High-throughput results (PubChem)
Vaccinia mCherry – vaccinia inhibition (mCherry reporter) | Vaccinia virus mCherry reporter infection, fluorescence | Potency, µM (series often up to 36.5 µM), inactives show at the highest dose activity change, negative = inhibition, most hits filed as inhibitors | 0.63% of 310,000 active | AID 720579; calls by dose curve; tested in A549 cells; further: potency means the concentration at half of the fitted maximal effect; nearly all actives have a fitted effect of over 35% in size
FMDV antiviral – antivirals against foot and mouth disease virus. Potency, µM (top dose mostly 57.9 µM), inactives show at the top dose activity change, negative = inhibition, actives largely listed as inhibitors. 1.2% of 410,000 active. FMDV antiviral cell-based qHTS; calls by dose curve; tested in HEK293T cells; further: read-out not given here; potency means the concentration at half of the fitted maximal effect; nearly all actives have a fitted effect of over 45% in size
Lassa entry inh – Lassa virus entry inhibition; Lassa virus pseudotype entry inhibition, cell reporter; Potency, µM (series often up to 37.9 µM), inactives show top-dose activity change, negative = inhibition, hits mostly inhibitors; 1.2% of 300,000 active; calls by dose curve; tested in HEK293 cells; further: potency means the concentration at half of the fitted maximal effect; nearly all actives have a fitted effect of over 50% in size
MARV entry inh – inhibitors of Marburg virus binding or cell entry; Marburg virus pseudotyped entry inhibition, cell reporter; 1.8% of 300,000 active; Potency, µM (top dose mostly 37.8 µM), for the others: top-dose activity change, negative = inhibition, usual class: inhibitors; calls by dose curve; tested in HEK293 cells; further: potency means the concentration at half of the fitted maximal effect
Vaccinia Venus – vaccinia inhibition (Venus reporter); Vaccinia virus Venus reporter expression, fluorescence; Potency, µM (doses to about 36.5 µM), inactives show top-dose activity change, negative = inhibition, usual class: inhibitors; 0.46% of 330,000 active; calls by dose curve; tested in A549 cells; further: potency means the concentration at half of the fitted maximal effect; nearly all actives have a fitted effect of over 30% in size
HCMV inh – inhibitors of human cytomegalovirus. HFF cells, HCMV-luciferase reporter, 72 h; hits give low values. activity change, negative = inhibition, % at 57.5 µM. 4.5% of 410,000 active. AID 1259415; in the data active means activity change below about -60%; inconclusive means no clear call, values can overlap the other calls; inactive means above about -39%
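Luciferase read-out from HCMV-luciferase-infected HFFs (MOI 1 PFU/cell) 72 h post infection at 37C; compounds added after 16 h cell attachment; activity normalized between buffer-only basal and Salinomycin (10uM) inhibitor controls.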
An asterisk follows results filed as active; i = inactive; ? = inconclusive; . = not tested or not shown; [ ] = another dose, or the depositor's remark. This is a sample that favours compounds with a hit; in the whole collection about 6.5% have one here. On the % scale 0 is the no-effect control and ±100 the full control effect.

SMILES	Vaccinia mCherry	FMDV antiviral	Lassa entry inh	MARV entry inh	Vaccinia Venus	HCMV inh
CC1CC(C)CN(CCCNC(=O)CCC(=O)N2CCOc3ccccc32)C1 (stereo not given)	-23%	-13%	.	.	-7%	-65*
O=C(c1ccc(Cl)cc1)c1cn(Cc2ccccc2)c2cc3c(cc2c1=O)OCCO3	?	0%	?	?	?	-63*
Cc1ccccc1Cn1nnc2c1C(=O)c1ccccc1C2=O	-12%	-2%	-20%	?	4%	80
COc1cc(NC(=O)CSc2ccc(-c3sc(C)nc3C)nn2)cc(OC)c1	-7%	-25%	-8%[46.1 µM]	.	-28%	-35
CCOC(=O)CCN1C(=O)[C@H]2[C@H]3[C@H](O)[C@H](O)C/C(=N\NC(=O)OCc4ccc(OC)cc4)[C@@H]3CC[C@H]2C1=O	.	.	.	12%[14.2 µM]	.	.
COC(=O)N1C(c2ccccc2)=Cc2ccccc2C1CC(C)=O (stereo not given)	.	.	.	0%[14.2 µM]	.	.
O=c1cc(-c2ccc(O)cc2)oc2ccc3ccccc3c12	.	5.6µM*	.	.	.	-86*
CCCCC[C@H](O)/C=C/[C@H]1CCC(=O)[C@@H]1CCCCCCC(=O)N1CCCCC1CO (stereo not given in full)	i	?	?	?	-24%	-74*
O=C(O)COc1ccc(-c2nccc(-c3ccccn3)n2)cc1	10%	?	?	-14%[46.1 µM]	3%	-71*
CCCOc1ccc(NC(=O)CC2C(=O)N(CC)C(=S)N2CCNC(C)=O)cc1 (stereo not given)	i	-17%	-2%	16%	-21%	-13
COc1ccncc1-c1csc(C(O)c2ccccc2)n1 (stereo not given)	-27%	-16%	.	.	-18%	-69*
O=C(N/N=C/c1ccc2cccc(OCc3ccccc3)c2n1)c1ccc(Br)cc1	-15%	?	?	16µM*	?	-23
O=C(N/N=C/c1ccncc1)c1cc2ccccc2cc1O	.	10%	.	.	.	-13
CNc1nc(-c2ccc([N+](=O)[O-])cc2)cs1	.	-19%	18%	2%[46.1 µM]	-19%	-74*
CCn1c(=O)cc(SCC(=O)NCc2ccc(C)cc2)c2ccccc21	-9%	-2%	-14%[46.1 µM]	-2%[46.1 µM]	-3%	9
CNS(=O)(=O)c1cccc(C(=O)OCC(=O)c2cc(C)n(CC3CCCO3)c2C)c1 (stereo not given)	7%	12%	13µM*	?	-16%	11
COc1ccc2c(C)cc(=O)oc2c1	-1%	-22%	.	.	-11%	-102*
CNC(=O)c1ncccc1Nc1nc(Nc2cc3c(cc2OC)CCCN3C(=O)CN(C)C)nc2[nH]ccc12	.	.	4µM*	.	.	.
Cc1ccc(CNC(=O)Cn2c(=O)n(Cc3ccccc3)c(=O)c3c2c2cc(C)ccc2n3C)cc1	4%	-9%	8%[46.1 µM]	.	-1%	34
Cc1oc(-c2cccc(Cl)c2)nc1CN1CCC(C(=O)N2CCN(c3ccccn3)CC2)CC1	-27%	20µM*	.	.	-23%	.
CC(=O)N(O)c1ccc(/C=C2\C=Cc3ccccc32)cc1	-17%	.	.	.	-7%	.
CCCCNC(=O)CSc1nc2nc(C)c(Cc3ccccc3C)c(C)n2n1	-12%	-13%	?	4%[46.1 µM]	-18%	-25
CC=COC(=O)N[C@@H](c1ccccc1)[C@]1(C(C)=O)CCCC1=O	.	.	?	-6%[14.2 µM]	.	.
COCCN(Cc1cc2cc(C)ccc2[nH]c1=O)S(=O)(=O)c1ccc(Cl)cc1	i[7.34 µM]	-15%	.	.	0%[7.34 µM]	-92*
Cc1cc(C)c(C#N)c(SCc2nnc(-c3ccccc3[N+](=O)[O-])o2)n1	-20%	15%	?	?	-14%	-95*
SMILES	Vaccinia mCherry	FMDV antiviral	Lassa entry inh	MARV entry inh	Vaccinia Venus	HCMV inh
CCOC(=O)C1CCN(C(c2ccc(SC)cc2)c2c(O)cc(C)n(Cc3ccco3)c2=O)CC1 (stereo not given)	-16%	-28%	-28%[46.1 µM]	.	-9%	21
O/N=C/c1ccc2cccc(OCc3ccccc3)c2n1	.	-23%	.	.	.	-31
CC(C)(C)c1nc(SCC(=O)NNC(=O)c2ccccc2)c2ccccc2n1	?	0%	.	?	-30%	-63*
COc1ccc2oc(C(=O)Nc3ccc(S(=O)(=O)N(C)C4CCN(C)CC4)cc3)c(C)c2c1	.	?	.	.	.	-112*
CCOc1ccc(CN2CCN(S(=O)(=O)c3ccc(NC(C)=O)cc3)CC2)cc1	-11%	?	?	2%[46.1 µM]	-16%	-67*
COc1ccc(CC(=O)Nc2cccc(-c3csc(C)n3)c2)cc1	.	?	?	?	-23%	-14
CCC(NC(=S)NC1CCCCC1)c1ccccc1 (stereo not given)	.	.	.	.	.	-89*
C=CC1=C2C=C(C3CC3)N(CCCCO)C=C2C(=O)C(C)(OC(=O)c2ccco2)C1=O (stereo not given)	.	.	.	-7%[14.2 µM]	.	.
Cc1ccc(-c2nnc(Nc3ccc(Cl)c(Cl)c3)c3ccccc23)cc1S(=O)(=O)N(C)C	-18%	36%	?	.	-13%	-13
Cc1cccc(NS(=O)(=O)c2ccc(C(=O)NCC3(N4CCCCC4)CCCCC3)cc2)c1C	-9%	1%	?	11µM*	-28%	-35
CC(=O)c1c(C)[nH]c(C(=O)CN2CCN(S(=O)(=O)c3ccccc3F)CC2)c1C	-26%	18µM*	?	?	-18%	?
COCCn1c(SCC(=O)Nc2ccc(Cl)c(S(=O)(=O)N(C)C)c2)nc2ccccc21	-12%	28µM*	1%	?	?	1
OCCNc1c2c(nc3ccccc13)CCCC2	-12%	-22%	2%	-20%[46.1 µM]	5%	13
O=C(NCc1ccc(F)cc1)c1ccc2c(c1)nc1n2CCCCC1	-22%	37%	18%[46.1 µM]	.	-18%	44
c1ccc(-c2cc3c(ccc4nonc43)nn2)cc1	-6%	18%	-9%	3%	6%	37
COc1cccc(Nc2nc(N)c([N+](=O)[O-])c(N3CCOCC3)n2)c1	.	?	.	.	.	59
O=C(c1ccccc1)N1CCOC(O)(c2ccccc2)C1c1ccccc1 (stereo not given)	-24%	18%	23%[46.1 µM]	-4%	-10%	-61*
COc1ccc(/C(O)=C2/C(=O)C(=O)N(CCN(C)C)C2c2ccc(OC)c(OC)c2)c(C)c1 (stereo not given)	-24%	-14%	-3%	5%	-19%	-71*
O=C(NP(=O)(N1CCCC1)N1CCCC1)C1=C(N2CCOCC2)/C(=C/c2cccc([N+](=O)[O-])c2)CC1	-12%	-10%	20%	3%[46.1 µM]	-2%	0
COc1ccccc1C(=O)Nc1c(C(=O)NC(C)(C)C)oc2ccccc12	12%	0%	5%[46.1 µM]	.	-10%	-71*
COc1ccc(/C=C/C(=O)c2c(O)c(OC)c3occc3c2OC)cc1OC	-12%	.	.	.	-23%	.
COc1cc2oc(-c3ccc(O)cc3)cc(=O)c2c(OC)c1O	?	19%	.	.	?	28
CCc1cccc(NC(=O)CN2C(=O)COc3ccc(S(=O)(=O)Nc4ccccc4)cc32)c1	-9%	0%	-4%[46.1 µM]	.	-5%	8
